# Measurements as given in PubChem BioAssay (NCI).
# About 83,000 compounds went through this panel and 20% of them were active in at least one assay; those are over-represented in the sample as a whole.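 Compound tested at a single concentration for 48 hours in 96-well plates; a percent growth value below 10 was scored as active.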 A number with no mark means an inactive call. Calls of active or inactive are those of the source.
# Experiments:
# Assay in all cases: NCI-60 one-dose screen, 48 h (100 = growth as untreated, 0 = no growth, -100 = all killed)
# SK-MEL-2 melanoma = conditions: 10 µM unless noted
# EKVX NSCLC = conditions: 10 µM unless noted
# SN12C renal = conditions: 10 µM unless noted
# UO-31 renal = conditions: 10 µM unless noted
# TK-10 renal = conditions: 10 µM unless noted
# ACHN renal = conditions: 10 µM unless noted
# CAKI-1 renal = conditions: 10 µM
# A498 renal = conditions: 10 µM unless noted
# CCRF-CEM leukemia = conditions: 10 µM unless noted
# MOLT-4 leukemia = conditions: 10 µM unless noted
# SR leukemia = conditions: 10 µM unless noted
# OVCAR-8 ovarian = conditions: 10 µM unless noted
# OVCAR-5 ovarian = conditions: 10 µM unless noted
# OVCAR-4 ovarian = conditions: 10 µM unless noted
# SK-OV-3 ovarian = conditions: 10 µM unless noted
# IGROV1 ovarian = conditions: 10 µM unless noted
# OVCAR-3 ovarian = conditions: 10 µM unless noted
# HS 578T breast = conditions: 10 µM unless noted
# NCI/ADR-RES ovarian = conditions: 10 µM unless noted
# RPMI-8226 leukemia = conditions: 10 µM unless noted
Structure (SMILES),growth (SK-MEL-2 melanoma),growth (EKVX NSCLC),growth (SN12C renal),growth (UO-31 renal),growth (TK-10 renal),growth (ACHN renal),growth (CAKI-1 renal),growth (A498 renal),growth (CCRF-CEM leukemia),growth (MOLT-4 leukemia),growth (SR leukemia),growth (OVCAR-8 ovarian),growth (OVCAR-5 ovarian),growth (OVCAR-4 ovarian),growth (SK-OV-3 ovarian),growth (IGROV1 ovarian),growth (OVCAR-3 ovarian),growth (HS 578T breast),growth (NCI/ADR-RES ovarian),growth (RPMI-8226 leukemia)
CC(C)C(=O)Nc1ccc(-c2nc(-c3cccc(O)c3)c(-c3ccnc(Br)c3)[nH]2)cc1,44.1%,80.6%,63.5%,24%,81.1%,64.2%,45.1%,37.4%,17.3%,9.54% (active),-3.9% (active),49.5%,84.3%,43.4%,54.5%,59.4%,56.1%,-12% (active),92.3%,–
Cc1ccc(/C=C/CC(=O)Nc2ccc(C(=O)Nc3ccc(F)cc3N)nc2)cn1,31.3%,49.8%,57.6%,25.3%,6.58% (active),31.6%,26.4%,-3.27% (active),17.8%,18.1%,31.4%,29.1%,38.5%,43.9%,–,43.9%,59%,35.6%,53.6%,8.53% (active)
CCOC(=O)c1nn(-c2ccc(C)cc2)c(=O)c2c(N)c(C#N)c(-c3ccc(OC)cc3)cc12,95.1%,84.7%,85.6%,80.5%,125%,93.6%,92%,118%,103%,114%,127%,–,94.3%,–,–,80.2%,108%,90.1%,106%,98.6%
O=C(NCCCNc1cc(-c2cn(-c3ccccc3)nc2-c2cccc(O)c2)ccn1)Nc1cc(C(F)(F)F)cc(C(F)(F)F)c1,88.1%,73.3%,79.4%,51.4%,93.4%,92.6%,74.1%,71.4%,63.1%,43.3%,53.9%,75.7%,88.8%,–,89.3%,–,86.5%,57.3%,69.7%,43.9%
CC(C)(C)OC(=O)N1CCN(S(=O)(=O)/N=C2\NC(=O)NC2=C(Cl)Cl)CC1,88.9%,90.8%,91.7%,91.6%,124%,99.5%,98.8%,83.7%,29.4%,89%,23.6%,100%,101%,100%,–,84%,104%,72.9%,99%,84.7%
C/C(=C(/C)C1CC1CCN(C(=O)c1ccc([N+](=O)[O-])cc1)S(=O)(=O)c1ccc(C)cc1)C1CCCCC1 (stereo not drawn),102%,82.4%,91.8%,92.2%,108%,99%,84.9%,105%,93.6%,80.3%,94.8%,97.6%,101%,90.8%,–,111%,96.2%,102%,94.3%,85.7%
COc1cc(/C=N/n2cnc3oc(-c4ccccc4)cc3c2=N)cc(CN2CCN(C)CC2)c1O,113%,99.3%,80.4%,74%,113%,83.1%,73.3%,72.2%,66.9%,76.4%,35.2%,93.9%,105%,–,91.3%,61.7%,–,68%,98.7%,95.8%
C#C[C@]1(O)CC[C@H]2[C@@H]3CC=C4c5sc(-c6ccccn6)nc5CC[C@]4(C)[C@H]3CC[C@@]21C,70.7%,77.7%,87.2%,35.8%,104%,75.8%,87.7%,70.6%,37.5%,21.7%,29.3%,91.8%,94.2%,98.6%,76.8%,88.9%,88%,14.4%,89.8%,–
O=C(COc1ccc(/C=C2\SC(=O)NC2=O)cc1)Nc1ccc(C(=O)/C=C/c2cc3ccccc3nc2Cl)cc1,91%,73.1%,87.5%,57.6%,89.8%,85.1%,59.2%,80.7%,35.4%,42.8%,31.3%,76.4%,110%,–,108%,71.4%,–,78.8%,92.6%,-25.8% (active)
O=C1c2cc(Br)ccc2-n2c1nc1cc(Br)ccc1c2=O,73.4%,59.5%,76.6%,62.6%,149%,79%,78.7%,125%,71.9%,67.7%,65.8%,78.3%,90.8%,64.7%,–,59.8%,47.3%,96.1%,84.2%,75.8%
COc1ccc(OC)c(NC2=C(Cl)C(=O)C(C)=C(C)C2=O)c1,95.7%,77.4%,92.8%,92.4%,172%,100%,94%,91.6%,12.9%,36%,96.5%,95.6%,109%,55.5%,–,89.6%,92.3%,92.8%,96.8%,65.9%
COc1cc(/C=N/n2cnc3oc(-c4ccccc4)cc3c2=N)cc(CN2CCOCC2)c1O,104%,89.9%,72.4%,74%,102%,28%,43.7%,53.8%,26.2%,52.9%,32%,60.4%,84.2%,–,68.4%,21.7%,108%,14.8%,72.5%,27.5%
Cc1ccc(/C=C/CC(=O)Nc2ccc(C(=O)Nc3ccc(F)cc3N)cc2)cn1,60.7%,63.4%,73.5%,58.9%,34.9%,80.8%,57.2%,38.9%,23.3%,45.1%,46.1%,48.4%,55.7%,62.1%,–,65.5%,79.5%,56.7%,90%,19.8%
COCCC[C@H]1O[C@@](O)([C@H](C)[C@@H]2CC(OC)C(O)/C=C(C)/C=C(C)/C=C(\C)C(OC3O[C@@H](C)[C@H](O)C(O)[C@@H]3O)C(C)/C=C(C)/C=C(OC)/C=C(\C)C(=O)O2)C(OC)C(O)[C@]1(C)O[C@H]1C[C@@H](O)[C@H](O[C@H]2C[C@](C)(O)[C@H](O)C(C)O2)C(C)O1 (stereo partly drawn),50.6%,21.6%,68.3%,25.7%,49.9%,67.7%,73.8%,56%,53.9%,47.8%,113%,41.9%,78.9%,–,61%,88.1%,74.9%,86.1%,67.3%,27.5%
COc1ccc(C(=O)c2c(N)c(C#N)cn2-c2cccc(OC)c2)cc1,28.8%,38.7%,32.4%,33.8%,69.2%,38.5%,30.5%,-1.17% (active),18.1%,29.3%,27%,34.2%,56.9%,63.1%,–,32%,–,11%,9.32% (active),22.1%
Oc1ccccc1-c1nnc(SCc2ccc(O)c3ncccc23)n1-c1ccccc1,23.1%,-0.459% (active),14.5%,-9.38% (active),18.9%,8.88% (active),11.3%,-6.54% (active),7.6% (active),18%,25.2%,15.5%,33%,–,8.88% (active),6.65% (active),18.7%,21.3%,6.23% (active),12.2%
